Source: PubChem BioAssay AID588342 (National Center for Advancing Translational Sciences (NCATS), 2011)
Out of some 360,000 compounds screened, about 25,000 (6.9%) were called active. Inconclusive results (about 9%) are left out. This is one part of a sample in which actives are shown more often than they occur. Unmarked numbers belong to inactive results. Calls follow the shape of the dose curve; as a rule, active = well fitted inhibition curve with a large enough effect; inconclusive = small, poorly fitted or top-dose-only effect; inactive = flat fitted curve, though single readings scatter.
Also: nearly all actives have a fitted effect of over 55% in size.
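For activity change, negative = inhibition in this document: plate controls were vehicle for no effect and reference inhibitor for full effect.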
Potency is read from the fitted curve at half-maximal effect.

What follows are molecules tested against Luciferin 4-monooxygenase (Photinus pyralis) (UniProt P08659) (assay: qHTS profiling assay for firefly luciferase inhibitor/activator using purifed enzyme and Km concentrations of substrates (counterscreen for miR-21 project)). Details: purified FLuc, luminescence inhibition; series mostly up to 57.5 µM; activity change, negative = inhibition: at the top concentration.
Sequence of Luciferin 4-monooxygenase (Photinus pyralis) (P08659 whole entry, looked up): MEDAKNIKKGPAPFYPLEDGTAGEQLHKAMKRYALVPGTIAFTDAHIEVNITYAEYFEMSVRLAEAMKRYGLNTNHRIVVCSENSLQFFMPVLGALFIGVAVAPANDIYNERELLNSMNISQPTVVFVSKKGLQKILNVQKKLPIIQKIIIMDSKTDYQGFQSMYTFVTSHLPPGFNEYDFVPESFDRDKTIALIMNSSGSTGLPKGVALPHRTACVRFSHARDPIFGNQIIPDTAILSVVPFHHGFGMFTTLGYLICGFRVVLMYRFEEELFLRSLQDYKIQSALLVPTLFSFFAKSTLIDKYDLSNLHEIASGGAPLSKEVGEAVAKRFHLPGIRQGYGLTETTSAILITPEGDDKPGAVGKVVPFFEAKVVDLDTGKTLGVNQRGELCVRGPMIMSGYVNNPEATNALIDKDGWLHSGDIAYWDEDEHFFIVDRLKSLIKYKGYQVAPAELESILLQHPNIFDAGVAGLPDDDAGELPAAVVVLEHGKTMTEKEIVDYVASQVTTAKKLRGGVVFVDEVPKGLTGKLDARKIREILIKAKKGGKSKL
How it was run: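 Purified P. pyralis luciferase (10nM final) with 10uM D-luciferin and 10uM ATP (Km levels) in 50mM Tris acetate pH 7.5, 10mM Mg acetate, 0.01% Tween-20, 0.05% BSA; qHTS 6-point titration, ~60 µM downward; luminescence read.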
For `CCOC(=O)C1CCCN(S(=O)(=O)c2cc(-c3cc(C)no3)ccc2OC)C1` (centres undefined), the “activity change, negative = inhibition” value was 5%. In the case of `COc1ccccc1NC(=O)c1cc(C2CC2)nc2c1c(C)nn2-c1ccc(C)cc1`, the “activity change, negative = inhibition” value is reported as 2.95%. With `O=C(O)COc1ccc(-c2nccc(-c3cccs3)n2)cc1` the Potency was 1.51 µM (active). `O=C(Nc1ccc2nc(SCC(=O)N3CCCc4ccccc43)sc2c1)c1ccc(Cl)cc1` was tested, and the “activity change, negative = inhibition” value was -16.4%. With `Cn1c(=O)c2c(SCC(=O)N3CCc4ccccc43)nc(-c3ccc(Cl)cc3)nc2n(C)c1=O` the “activity change, negative = inhibition” value was 0.741%. With `COc1ccc(C2COC(=O)C2=N)c(NC(=O)c2ccccc2)c1` (centres undefined) the “activity change, negative = inhibition” value was 4.01%. With `COc1ccc2nc(C)cc(Nc3cccc(C(=O)O)c3)c2c1` the “activity change, negative = inhibition” value was 2.77%. In the case of `CCn1c(SCC(=O)NCC2CCCO2)nc2ccccc21` (centres undefined), the “activity change, negative = inhibition” value is reported as 2.93%. For `COc1ccc(/C=C(/NC(=O)c2ccco2)C(=O)Nc2ccc(C(C)=O)cc2)cc1`, the “activity change, negative = inhibition” value was -4.55%. `CCN(CC)c1ccc(/C=N/Nc2nc(C)cc(=O)[nH]2)cc1` was tested, and the Potency was 19 µM (active). With `Cc1noc2ncnc(NCc3ccccc3Cl)c12` the “activity change, negative = inhibition” value was -5.3%. For `Cc1c(C)n(Cc2ccc(Cl)cc2)c2ccc(C(=O)NCCc3ccc(S(N)(=O)=O)cc3)cc12`, the “activity change, negative = inhibition” value was -12%. For `COc1ccc(OC(C)C(=O)NCCc2nc3ccccc3[nH]2)cc1` (centres undefined), the “activity change, negative = inhibition” value was -0.594%. For `Cc1ccc(Cn2c(C)c3cnn(CC(=O)NCc4ccccc4)c(=O)c3c2C)cc1`, the “activity change, negative = inhibition” value was -15.1%. In the case of `O=C(Cc1ccccc1)Nc1ccc(C(=O)Nc2ccccc2C(=O)O)cc1`, the “activity change, negative = inhibition” value is reported as -0.802%. `Cc1cc(C)nc(Nc2n[nH]c(-c3ccccc3N)n2)n1` was tested, and the Potency was 0.953 µM (active). With `Cc1ccc(S(=O)(=O)n2nc(-c3ccc(Cl)cc3)nc2NCc2ccccc2)cc1` the “activity change, negative = inhibition” value was -1.94%. In the case of `CCOc1c(CNCc2ccc(C(=O)O)cc2)cccc1OC`, the “activity change, negative = inhibition” value is reported as -0.885%. For `O=C(CC1Oc2ccc(Cl)cc2NC1=O)NCc1ccccc1` (centres undefined), the “activity change, negative = inhibition” value was -6.6%. For `CCS(=O)(=O)C1=NSC2=NC(=O)/C(=C\c3cc(C)n(-c4cccc(OC)c4)c3C)C(=N)N21`, the Potency was 6.75 µM (active). For `CCOC(=O)c1cccc(NC(=O)CCOc2ccccc2)c1`, the “activity change, negative = inhibition” value was -10.1%. `CCOc1ccc(OCC)c(NC(=O)CN(c2ccc(C)cc2)S(=O)(=O)c2c(C)n[nH]c2C)c1` was tested, and the “activity change, negative = inhibition” value was -2.42%. For `O=C(NCCc1ccccc1)c1cnc2sc(N3CCCC3)nn2c1=O`, the “activity change, negative = inhibition” value was 0.37%. In the case of `COc1cc(F)c(C2=CC(=O)CC(C)(C)C2)cc1F`, the “activity change, negative = inhibition” value is reported as -3.48%. `COc1cc(SC)ccc1C(=O)Nc1nc(C)cs1` was tested, and the Potency was 0.0757 µM (active). In the case of `COc1ccc(NS(=O)(=O)c2ccc(Oc3c(C#N)cccc3C#N)cc2)cc1`, the “activity change, negative = inhibition” value is reported as -2.11%. In the case of `COc1ccc(CCNC(=O)Cn2c(=O)cc(C(F)(F)F)c3c(C)nn(C)c32)c(OC)c1`, the “activity change, negative = inhibition” value is reported as 7.08%. `CCc1ccc(CNCc2c(C(=O)O)n(Cc3ccc(F)cc3Cl)c3cc(OC)ccc23)cc1` was tested, and the “activity change, negative = inhibition” value was -6.35%. In the case of `CCN(C(=O)COC(=O)c1c(C)nn(-c2ccccc2)c1Cl)c1c(N)n(Cc2ccccc2)c(=O)[nH]c1=O`, the “activity change, negative = inhibition” value is reported as -0.736%. For `CCOCCCNc1c(CC)c(C)c(C#N)c2nc3ccccc3n12`, the “activity change, negative = inhibition” value was 0.35%. With `COC(=O)c1ccccc1NC(=O)C(Cc1ccccc1)N1Cc2ccccc2C1=O` (centres undefined) the “activity change, negative = inhibition” value was -3.18%. With `COc1ccc2oc(=O)c(C(=O)N3CCCc4ccccc43)cc2c1` the “activity change, negative = inhibition” value was 3.4%. For `O=C(NCc1ccco1)c1nn2cccnc2c1Cl`, the “activity change, negative = inhibition” value was -9.49%. For `Cc1cccc(C)c1NC(=O)CN1C(=O)C(C)Oc2ccccc21` (centres undefined), the “activity change, negative = inhibition” value was 1.07%. For `Cc1cccc(NC(=O)COc2ccc(Br)cc2C)n1`, the Potency was 3.38 µM (active). `COc1ccc(/C=C2\SC(=O)N(CCC(=O)NCCCn3ccnc3)C2=O)cc1` was tested, and the Potency was 13.5 µM (active). `Cc1c(Cl)cccc1NC(=O)CCS(=O)(=O)c1ccc2c(c1)oc(=O)n2C` was tested, and the “activity change, negative = inhibition” value was -5.67%. For `O=C(O)c1cc(S(=O)(=O)Nc2ccc3cn[nH]c3c2)ccc1Br`, the “activity change, negative = inhibition” value was -5.78%. With `CCC(=O)c1ccc(OC(=O)/C=C/c2cc(OC)c(OC)c(OC)c2)cc1` the “activity change, negative = inhibition” value was -18.9%. With `Cc1cc(C)nc(N/N=C/c2ccncc2)n1` the “activity change, negative = inhibition” value was 4.25%. For `CCc1cc2c(cc3c(=O)n(CC(=O)N4CCN(c5cc(Cl)ccc5C)CC4)ncn32)s1`, the “activity change, negative = inhibition” value was -1.68%. For `CCC(=O)Nc1ccc2nn(-c3ccc(F)cc3)nc2c1`, the Potency was 1.35 µM (active). `CN(C)S(=O)(=O)c1cc(C(=O)Nc2ccn(C)n2)c(Cl)cc1Cl` was tested, and the “activity change, negative = inhibition” value was 3%. With `Cc1ccc(-c2noc(CC(c3ccccc3)c3ccccc3)n2)cc1` the “activity change, negative = inhibition” value was 10.8%. For `CCN(CC)S(=O)(=O)c1ccc(N2CCOCC2)c(NC(=O)C(C)Oc2ccc(F)cc2)c1` (centres undefined), the “activity change, negative = inhibition” value was 4.08%. With `Cc1cc(N)n2nc(-c3ccc(C(C)(C)C)cc3)cc2n1` the Potency was 0.601 µM (active). For `O=C(NCCc1ccccn1)c1cc(-c2ccc(Cl)cc2)nc2ccccc12`, the Potency was 16.9 µM (active). `O=C(Nc1ccc(-c2ccc3nncn3n2)cc1)C1CCCCC1` was tested, and the Potency was 26.9 µM (active). `CCn1ccnc1CN(C)C(=O)c1cc(COc2ccc(-n3cncn3)cc2)on1` was tested, and the “activity change, negative = inhibition” value was 0.919%. For `CCOc1ccc2nc(/N=C/c3nc(-c4ccccc4)oc3O)sc2c1`, the “activity change, negative = inhibition” value was 2.17%. `COc1ccccc1NC(=O)COc1ccc(C(=O)OCC(=O)N(C(C)C)C(C)C)cc1OC` was tested, and the “activity change, negative = inhibition” value was 4.59%. For `COCCn1cnc2c1c(=O)n(CC(=O)NN)c(=O)n2Cc1ccccc1`, the “activity change, negative = inhibition” value was -0.963%. With `c1ccc2c(CSCc3nc4ccccc4[nH]3)cccc2c1` the Potency was 10.7 µM (active). `CS(=O)(=O)c1ccc(C(=O)OCC(=O)NNC(=O)COc2ccc(Cl)cc2)cc1` was tested, and the “activity change, negative = inhibition” value was 3.41%. For `COc1cccc(C(=O)OCC(=O)c2[nH]c(C)c(C(C)=O)c2C)c1`, the “activity change, negative = inhibition” value was 3.9%. With `COc1ccc(Nc2cc(=O)oc3ccccc23)cc1` the “activity change, negative = inhibition” value was 1.53%. With `COc1cc(/C=N/NC(=O)Nc2ccccc2)ccc1OCCOc1ccccc1C` the “activity change, negative = inhibition” value was 3.18%. In the case of `COc1ccc2c(C)c(CCC(=O)NC3CC3)c(=O)oc2c1C`, the “activity change, negative = inhibition” value is reported as -18.3%. In the case of `COc1cc2c(cc1OC)CN(CC(=O)Nc1ccc(F)cc1)CC2`, the “activity change, negative = inhibition” value is reported as 1.97%. In the case of `Cc1ccc(S(=O)(=O)NNC(=S)NC(C)(C)C)cc1`, the “activity change, negative = inhibition” value is reported as 1.48%. `CCCN1C(=O)C(O)(CC(=O)c2ccc(CC)cc2)c2cc(Br)ccc21` (centres undefined) was tested, and the “activity change, negative = inhibition” value was -1.26%. In the case of `Cc1ccc(-n2cnc3cc(C(=O)NCCC4=CCCCC4)ccc32)cc1Cl`, the “activity change, negative = inhibition” value is reported as -7.91%. For `Cc1cccc(NC(=O)Cn2cc(S(=O)(=O)Cc3ccccc3Cl)c3ccccc32)c1`, the “activity change, negative = inhibition” value was -16.8%. With `CCc1c(C)sc(NC(=O)C2c3ccccc3Oc3ccccc32)c1C(=O)OC(C)C` the “activity change, negative = inhibition” value was 0.745%.
